The values below come from PubChem BioAssay (EPA / NIEHS).

SMILES strings stand for the structures. The source made the active and inactive calls. How the source made its calls: active means hit-call score of the fitted dose curve at least 0.9, where 1 is the maximum; inactive means score below 0.9.

Conditions in all cases: mRNA level, 48 h; actives raise or lower the signal
Read-out in experiment [1]: Interleukin 6 Receptor (IL6R), IL6R (gene 3570)
Nature of the experiment: LTEA_HepaRG_IL6R: Life Technologies and Expression Analysis (LTEA) Assay for Interleukin 6 Receptor (IL6R) using HepaRG (AID 2283510). Put shortly:
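Concentration-response in human liver HepaRG cells: eight concentrations from 100 uM downward by half-logs, 48 h exposure, 0.5% DMSO vehicle. IL6R mRNA change measured by qRT-PCR and fitted in both directions relative to vehicle.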

Read-out in experiment [2]: Potassium channel subfamily K member 1 (KCNK1), KCNK1 (gene 3775)
Nature of the experiment: LTEA_HepaRG_KCNK1: Life Technologies and Expression Analysis (LTEA) Assay for Potassium channel subfamily K member 1 (KCNK1) using HepaRG (AID 2283511). Put shortly: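 Differentiated human HepaRG cells in serum-free induction medium were exposed in duplicate for 48 h to 8 half-log concentrations up to 100 uM in 0.5% DMSO. KCNK1 mRNA was measured by TaqMan qRT-PCR, normalized to ACTB, GAPDH and POLR2A, and fitted bidirectionally versus DMSO.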

Read-out in experiment [3]: Keratin 19 (KRT19), KRT19 (gene 3880)
Nature of the experiment: LTEA_HepaRG_KRT19: Life Technologies and Expression Analysis (LTEA) Assay for Keratin 19 (KRT19) using HepaRG (AID 2283512). Put shortly:
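Differentiated HepaRG cells in serum-free induction medium, exposed 48 h in duplicate to 8 half-log concentrations up to 100 uM in 0.5% DMSO. KRT19 mRNA by qRT-PCR, normalized to ACTB, GAPDH, POLR2A; bidirectional fit vs DMSO.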

Read-out in experiment [4]: JUN Transcription Factor, JUN (gene 3725)
Nature of the experiment: LTEA_HepaRG_JUN: Life Technologies and Expression Analysis (LTEA) Assay for JUN Transcription Factor using HepaRG (AID 2283513). Put shortly:
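Human HepaRG liver cells receive test chemicals in 0.5% DMSO for 48 h across an eight-point range topping at 100 uM. Expression changes in JUN are scored in both directions against the DMSO vehicle.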

Read-out in experiment [5]: Lipase C (LIPC), LIPC (gene 3990)
Nature of the experiment: LTEA_HepaRG_LIPC: Life Technologies and Expression Analysis (LTEA) Assay for Lipase C (LIPC) using HepaRG (AID 2283514). Put shortly: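 Differentiated human HepaRG cells in serum-free induction medium were exposed in duplicate for 48 h to eight concentrations (top 100 uM, half-log steps, 0.5% DMSO). LIPC mRNA was quantified by TaqMan qRT-PCR, normalized to ACTB, GAPDH and POLR2A, with bidirectional fitting versus DMSO.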

Read-out in experiment [6]: Lipoprotein lipase (LPL), LPL (gene 4023)
Nature of the experiment: LTEA_HepaRG_LPL: Life Technologies and Expression Analysis (LTEA) Assay for Lipoprotein lipase (LPL) using HepaRG (AID 2283515). Put shortly: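 Differentiated human HepaRG cells in serum-free induction medium were exposed in duplicate for 48 h to eight half-log concentrations (top 100 uM) in 0.5% DMSO. LPL mRNA was quantified by TaqMan qRT-PCR, normalized to ACTB, GAPDH and POLR2A.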

Read-out in experiment [7]: MicroRNA 122 (MIR122), gene 406906
Nature of the experiment: LTEA_HepaRG_MIR122: Life Technologies and Expression Analysis (LTEA) Assay for MicroRNA 122 (MIR122) using HepaRG (AID 2283516). Further: the transcript read is the microRNA miR-122. Put shortly:
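HepaRG, 48 h exposure, 8-pt half-log from 100 uM, 0.5% DMSO; TaqMan qRT-PCR; bidirectional fit vs DMSO.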

Read-out in experiment [8]: matrix metalloproteinase-10 (MMP10), MMP10 (gene 4319)
Nature of the experiment: LTEA_HepaRG_MMP10: Life Technologies and Expression Analysis (LTEA) Assay for matrix metalloproteinase-10 (MMP10) using HepaRG (AID 2283517). Put shortly: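 HepaRG, collagen I, ~100,000 cells/well; serum-free induction medium; 48 h exposure, duplicate, 8-pt half-log to 100 uM, 0.5% DMSO. Readout: TaqMan qRT-PCR, normalized to ACTB/GAPDH/POLR2A; bidirectional fit vs DMSO.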

Read-out in experiment [9]: MYC, MYC (gene 4609)
Nature of the experiment: LTEA_HepaRG_MYC: Life Technologies and Expression Analysis (LTEA) Assay for MYC using HepaRG (AID 2283518). Put shortly:
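Differentiated HepaRG cells exposed 48 h in serum-free induction medium to 8 concentrations (top 100 uM, half-log steps; 0.5% DMSO), duplicate. MYC mRNA measured by Fluidigm qRT-PCR, normalized to ACTB, GAPDH, POLR2A; bidirectional fit versus DMSO.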

Read-out in experiment [10]: matrix metalloproteinase-3 (MMP3), MMP3 (gene 4314)
Nature of the experiment: LTEA_HepaRG_MMP3: Life Technologies and Expression Analysis (LTEA) Assay for matrix metalloproteinase-3 (MMP3) using HepaRG (AID 2283519). Put shortly:
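Differentiated human HepaRG cells, plated 48 h on collagen I, were exposed in duplicate for 48 h in serum-free induction medium to eight half-log concentrations up to 100 uM in 0.5% DMSO. MMP3 mRNA was quantified by TaqMan qRT-PCR, normalised to ACTB, GAPDH and POLR2A.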

Read-out in experiment [11]: Paternally Expressed 10 (PEG10), PEG10 (gene 23089)
Nature of the experiment: LTEA_HepaRG_PEG10: Life Technologies and Expression Analysis (LTEA) Assay for Paternally Expressed 10 (PEG10) using HepaRG (AID 2283520).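 On AC50: PEG10 transcript by qRT-PCR normalised to ACTB GAPDH and POLR2A.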 Put shortly:
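Chemicals tested on HepaRG cells for 48 h, highest concentration 100 uM. PEG10 expression assessed by qRT-PCR relative to DMSO control.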

Read-out in experiment [12]: Nuclear factor NF-kappa-B p105 subunit (Homo sapiens) (UniProt P19838)
Nature of the experiment: LTEA_HepaRG_NFKB1: Life Technologies and Expression Analysis (LTEA) Assay for Nuclear Factor Kappa B Subunit 1 (NFKB1) using HepaRG (AID 2283521).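 Further: TaqMan qRT-PCR transcript normalised to ACTB GAPDH and POLR2A housekeeping genes.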 Put shortly: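 HepaRG, 48 h exposure; 8-pt half-log series from 100 uM in 0.5% DMSO; duplicates. Readout: NFKB1 mRNA by qRT-PCR (Fluidigm arrays), housekeeping-normalized. Gain/loss fit vs DMSO baseline.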

Read-out in experiment [13]: Protein phosphatase 2A (PPP2R4), PTPA (gene 5524)
Nature of the experiment: LTEA_HepaRG_PPP2R4: Life Technologies and Expression Analysis (LTEA) Assay for Protein phosphatase 2A (PPP2R4) using HepaRG (AID 2283522). Put shortly: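 Gene-expression endpoint in HepaRG hepatic cells: 48 h treatment across eight half-log concentrations up to 100 uM in 0.5% DMSO. PPP2R4 mRNA by qRT-PCR, normalized to three endogenous control genes.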

Read-out in experiment [14]: Phosphatase and tensin (PTEN), PTEN (gene 5728)
Nature of the experiment: LTEA_HepaRG_PTEN: Life Technologies and Expression Analysis (LTEA) Assay for Phosphatase and tensin (PTEN) using HepaRG (AID 2283523). Put shortly: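 Differentiated human HepaRG cells, plated 48 h then switched to serum-free induction medium, were exposed in duplicate for 48 h to eight half-log concentrations up to 100 uM in 0.5% DMSO. PTEN mRNA measured by TaqMan qRT-PCR, normalized to ACTB/GAPDH/POLR2A, bidirectional fit versus DMSO.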

Read-out in experiment [15]: solute carrier (SLC22A1), SLC22A1 (gene 6580)
Nature of the experiment: LTEA_HepaRG_SLC22A1: Life Technologies and Expression Analysis (LTEA) Assay for solute carrier (SLC22A1) using HepaRG (AID 2283524). Put shortly: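 Human HepaRG cells were plated 48 h, switched to serum-free induction medium, then exposed in duplicate for 48 h to 8-point half-log series from 100 uM in 0.5% DMSO. SLC22A1 mRNA measured by qRT-PCR, normalized to ACTB/GAPDH/POLR2A, fitted bidirectionally versus DMSO.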

Read-out in experiment [16]: Pyruvate Dehydrogenase Kinase 4 (PDK4), PDK4 (gene 5166)
Nature of the experiment: LTEA_HepaRG_PDK4: Life Technologies and Expression Analysis (LTEA) Assay for Pyruvate Dehydrogenase Kinase 4 (PDK4) using HepaRG (AID 2283525). Put shortly: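 Differentiated human HepaRG cells, pre-cultured 48 h, were exposed in duplicate for 48 h in serum-free induction medium to eight half-log concentrations up to 100 uM in 0.5% DMSO. PDK4 mRNA was quantified by qRT-PCR, normalized to ACTB, GAPDH and POLR2A, bidirectional fitting versus DMSO.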

Read-out in experiment [17]: NAD(P)H dehydrogenase [quinone] 1 (NQO1), NQO1 (gene 1728)
Nature of the experiment: LTEA_HepaRG_NQO1: Life Technologies and Expression Analysis (LTEA) Assay for NAD(P)H dehydrogenase [quinone] 1 (NQO1) using HepaRG (AID 2283526). Put shortly: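 Human HepaRG hepatic cells received chemicals for 48 h in serum-free induction medium with 0.5% DMSO, up to 100 uM. Expression was assessed by TaqMan qRT-PCR against housekeeping controls and fitted bidirectionally against DMSO.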

Read-out in experiment [18]: Nuclear factor erythroid 2-related factor 2 (Homo sapiens) (UniProt Q16236)
Nature of the experiment: LTEA_HepaRG_NFE2L2: Life Technologies and Expression Analysis (LTEA) Assay for Nuclear factor erythroid 2-related factor 2 (NFE2L2) Transcription Factor using HepaRG (AID 2283527).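 Further: TaqMan qRT-PCR transcript level normalised to ACTB GAPDH and POLR2A housekeeping genes.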 Put shortly:
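Differentiated human HepaRG cells in serum-free induction medium were exposed for 48 h to eight concentrations (top 100 uM, half-log dilutions, 0.5% DMSO), in duplicate. NFE2L2 mRNA was quantified by TaqMan qRT-PCR, normalized to ACTB, GAPDH and POLR2A, with bidirectional fitting versus DMSO.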

Read-out in experiment [19]: succinate dehydrogenase complex iron sulfur subunit B (SDHB), SDHB (gene 6390)
Nature of the experiment: LTEA_HepaRG_SDHB: Life Technologies and Expression Analysis (LTEA) Assay for succinate dehydrogenase complex iron sulfur subunit B (SDHB) using HepaRG (AID 2283528). Put shortly: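 Readout is SDHB transcript level by qRT-PCR, normalised to three housekeeping genes and fitted bidirectionally against 0.5% DMSO vehicle. Human HepaRG cells were treated for 48 h at up to 100 uM.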

Read-out in experiment [20]: Signal transducer and activator of transcription 3 (Homo sapiens) (UniProt P40763)
Nature of the experiment: LTEA_HepaRG_STAT3: Life Technologies and Expression Analysis (LTEA) Assay for Signal transducer and activator of transcription (STAT3) using HepaRG (AID 2283529). Put shortly: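 Differentiated human HepaRG cells in serum-free induction medium were exposed in duplicate for 48 h to eight half-log concentrations up to 100 uM in 0.5% DMSO. STAT3 mRNA was quantified by TaqMan qRT-PCR, normalized to ACTB, GAPDH and POLR2A, and fitted bidirectionally against DMSO.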

Sequence of Nuclear factor erythroid 2-related factor 2 (Homo sapiens) (Q16236 whole entry, looked up): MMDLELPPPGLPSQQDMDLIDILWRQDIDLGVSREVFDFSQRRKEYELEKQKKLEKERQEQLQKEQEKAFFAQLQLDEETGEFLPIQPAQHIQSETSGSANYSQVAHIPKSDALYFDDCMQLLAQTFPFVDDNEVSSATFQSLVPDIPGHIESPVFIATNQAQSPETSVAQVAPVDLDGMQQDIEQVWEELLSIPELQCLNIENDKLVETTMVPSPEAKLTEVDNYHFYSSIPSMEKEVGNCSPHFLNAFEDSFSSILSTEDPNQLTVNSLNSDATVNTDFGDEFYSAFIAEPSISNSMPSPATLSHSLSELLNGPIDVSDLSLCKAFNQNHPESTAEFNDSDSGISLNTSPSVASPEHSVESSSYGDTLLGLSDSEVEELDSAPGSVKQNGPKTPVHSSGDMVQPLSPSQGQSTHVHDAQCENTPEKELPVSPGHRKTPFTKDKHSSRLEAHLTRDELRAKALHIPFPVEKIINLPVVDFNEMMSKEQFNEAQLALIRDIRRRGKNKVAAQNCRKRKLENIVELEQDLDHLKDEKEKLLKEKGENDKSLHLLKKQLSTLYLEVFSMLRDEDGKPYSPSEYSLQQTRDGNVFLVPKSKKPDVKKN
Sequence of Signal transducer and activator of transcription 3 (Homo sapiens) (P40763 whole entry, looked up): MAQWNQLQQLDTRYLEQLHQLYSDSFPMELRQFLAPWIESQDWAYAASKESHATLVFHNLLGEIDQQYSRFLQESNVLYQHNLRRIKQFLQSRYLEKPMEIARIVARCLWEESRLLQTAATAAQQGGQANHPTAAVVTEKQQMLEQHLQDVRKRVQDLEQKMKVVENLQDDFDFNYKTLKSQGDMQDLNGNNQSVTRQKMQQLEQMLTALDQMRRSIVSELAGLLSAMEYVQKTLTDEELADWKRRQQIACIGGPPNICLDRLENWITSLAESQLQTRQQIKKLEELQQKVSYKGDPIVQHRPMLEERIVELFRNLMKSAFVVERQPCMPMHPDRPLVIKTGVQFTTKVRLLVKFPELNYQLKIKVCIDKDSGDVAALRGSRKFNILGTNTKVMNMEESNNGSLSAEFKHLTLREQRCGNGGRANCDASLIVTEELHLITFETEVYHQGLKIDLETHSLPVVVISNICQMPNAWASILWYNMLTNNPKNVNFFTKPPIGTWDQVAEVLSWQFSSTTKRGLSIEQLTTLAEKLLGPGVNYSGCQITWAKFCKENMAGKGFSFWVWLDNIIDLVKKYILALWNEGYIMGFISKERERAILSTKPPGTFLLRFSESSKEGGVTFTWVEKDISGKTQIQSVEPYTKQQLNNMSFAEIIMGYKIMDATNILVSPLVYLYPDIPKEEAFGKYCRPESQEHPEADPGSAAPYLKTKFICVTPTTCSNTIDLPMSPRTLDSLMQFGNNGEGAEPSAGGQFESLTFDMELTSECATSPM
Sequence of Nuclear factor NF-kappa-B p105 subunit (Homo sapiens) (P19838 whole entry, looked up): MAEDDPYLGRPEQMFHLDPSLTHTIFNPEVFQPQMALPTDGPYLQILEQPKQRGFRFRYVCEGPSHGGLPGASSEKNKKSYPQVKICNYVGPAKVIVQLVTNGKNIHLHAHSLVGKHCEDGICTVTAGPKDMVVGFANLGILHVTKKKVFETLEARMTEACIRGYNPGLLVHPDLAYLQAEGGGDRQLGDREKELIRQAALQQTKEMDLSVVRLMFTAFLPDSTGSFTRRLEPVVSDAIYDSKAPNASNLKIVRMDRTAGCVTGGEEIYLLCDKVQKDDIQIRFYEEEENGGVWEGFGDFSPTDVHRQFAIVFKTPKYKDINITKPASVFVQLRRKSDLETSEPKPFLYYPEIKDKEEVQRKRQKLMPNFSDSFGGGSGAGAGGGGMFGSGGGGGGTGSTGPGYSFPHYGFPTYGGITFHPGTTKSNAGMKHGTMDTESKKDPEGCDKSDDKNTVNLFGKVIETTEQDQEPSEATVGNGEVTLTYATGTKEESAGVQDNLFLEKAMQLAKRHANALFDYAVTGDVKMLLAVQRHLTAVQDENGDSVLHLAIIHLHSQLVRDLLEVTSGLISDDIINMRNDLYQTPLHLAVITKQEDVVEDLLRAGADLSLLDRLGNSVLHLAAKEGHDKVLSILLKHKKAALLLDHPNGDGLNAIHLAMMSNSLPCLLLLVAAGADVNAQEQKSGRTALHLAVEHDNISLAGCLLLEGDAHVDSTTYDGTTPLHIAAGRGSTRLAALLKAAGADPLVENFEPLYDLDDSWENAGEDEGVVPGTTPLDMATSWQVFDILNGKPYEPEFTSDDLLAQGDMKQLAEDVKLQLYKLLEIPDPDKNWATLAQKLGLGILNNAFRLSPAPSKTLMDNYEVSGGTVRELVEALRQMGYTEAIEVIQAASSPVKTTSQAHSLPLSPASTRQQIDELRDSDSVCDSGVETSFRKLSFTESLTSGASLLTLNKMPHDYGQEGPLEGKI

One may read the AC50 as the concentration at which the activity in the assay is half-maximal. Turning to `CC(C)=CC1C(C(=O)OCc2coc(Cc3ccccc3)c2)C1(C)C` (centres undefined), the molecule was called inactive in [1], in experiment [2], in experiment [3], in [4], in experiment [5] and in experiment [6]. In addition, the result in experiment [7], in [8], in experiment [9], in [10], in [11] and in experiment [12] was inactive. The result in [13], in [14], in experiment [15], in experiment [17], in experiment [18] and in experiment [19] was inactive. Besides, the molecule was called inactive in [20]. Also, the concentration at half-maximal activity (AC50) in experiment [16] was 50 µM (active).

For the molecule `CC(C)Oc1cccc(NC(=O)c2ccccc2C(F)(F)F)c1`, the molecule was called inactive in experiment [1], in experiment [2], in experiment [4], in experiment [5], in [6] and in experiment [7]. Besides, the molecule was called inactive in experiment [8], in [9], in [10], in experiment [12], in [13] and in experiment [14]. Further, the molecule was classed as inactive in [15], in [17], in experiment [18], in [19] and in experiment [20]. Moreover, the values for the half-maximal activity concentration (AC50) in experiment [3], in experiment [11] and in experiment [16] were 34.1 µM (active), 78.5 µM (active) and 50 µM (active), respectively.

For the molecule `CCOc1nc(F)cc2nc(S(=O)(=O)Nc3c(Cl)cccc3Cl)nn12`, the result in experiment [1], in experiment [2], in [4], in experiment [5], in experiment [6] and in [7] was inactive. Also, the molecule was called inactive in experiment [8], in experiment [9], in experiment [11], in experiment [13], in [14] and in [16]. Besides, the molecule was called inactive in [17], in experiment [18], in experiment [19] and in experiment [20]. For the same molecule, the figures for the AC50 in experiment [3], in experiment [10] and in experiment [15] were 9.92 µM (active), 50 µM (active) and 50 µM (active), respectively.
